Compound activity from PubChem.
Sampled rows, rich in hits. Any-hit rate of the full collection: about 19%.
ELG1 DNA repair = qHTS screen for small molecules that inhibit ELG1-dependent DNA repair in human embryonic kidney (HEK293T) cells expressing luciferase-tagged ELG1 | HEK293T ELG1-luciferase reporter, luminescence, 16 h; DNA damage induced by 5-fluorouridine | Potency, µM (doses to about 46.1 µM), inactives show at the highest dose activity change, negative = inhibition, most hits filed as inhibitors | 330,000 compounds, 2.3% hits; further: potency means the concentration at half of the fitted maximal effect; nearly all actives have a fitted effect of over 55% in size
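DMSO vehicle served as the neutral condition. Each well held 2,000 cells given 5-fluorouridine plus compound; after 16 hr at 37 °C/5% CO2, ONE-Glo was added and luciferase measured 30 min later.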
TDP1 cell CPT = qHTS for Inhibitors of human tyrosyl-DNA phosphodiesterase 1 (TDP1): qHTS in cells in presence of CPT; chicken DT40 Tdp1-/-;hTDP1 cells + 20 nM CPT, ATP luminescence, 48 h; 420,000 compounds, 12% hits; AID 686979, 2013; Potency, µM (highest dose often 46.2 µM), inactives show at the highest dose activity change, negative = growth inhibition, hits mostly inhibitors; further: potency means the concentration at half of the fitted maximal effect; nearly all actives have a fitted effect of over 55% in size
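Chicken DT40 Tdp1-/- cells complemented with human TDP1, 400 cells/well, exposed to compounds plus 20 nM camptothecin for at least 48 h at 37 C; viability read as ATP content by CellTiter-Glo luminescence.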
IL1B secr inh = qHTS for Inhibitors of Inflammasome Signaling: IL-1-beta AlphaLISA Primary Screen; THP-1 LPS/ATP IL-1B secretion, AlphaLISA, 16 h; hits give low values; activity change, % at 57.5 µM; 360,000 compounds, 4.7% hits; in the data active means activity change below about -50%; inconclusive means mostly about -30% to -49%
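Secreted IL-1B measured by AlphaLISA bead assay after 16 h compound exposure of THP-1 cells; compounds (final up to 57.5 uM) added 1 h before LPS (250 ng/mL) and ATP (1.25 mM) stimulation; lower signal means less secretion.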
DT40 TDP1 no CPT = qHTS for Inhibitors of human tyrosyl-DNA phosphodiesterase 1 (TDP1): qHTS in cells in absence of CPT; DT40 Tdp1-/- hTDP1 cells, no CPT, ATP luminescence, 48 h; Potency, µM (series often up to 46.2 µM), without a hit: at the top dose activity change, negative = growth inhibition, usual class: inhibitors; 420,000 compounds, 15% hits; AID 686978, 2013; further: potency means the concentration at half of the fitted maximal effect; nearly all actives have a fitted effect of over 55% in size
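Readout: luminescence from CellTiter-Glo after 30 min in the dark at RT. Cells: DT40 Tdp1-/- with stable hTDP1, 400/well. Exposure: compounds alone, ≥48 hr, 37 °C.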
TDP1 inh = qHTS Assay for Inhibitors of Tyrosyl-DNA Phosphodiesterase (TDP1); Tyrosyl-DNA phosphodiesterase 1 (Homo sapiens), Q9NUW8; recombinant TDP1, AlphaScreen DNA substrate cleavage; Potency, µM (titrated, usually from 130 µM), for the others: at the top dose activity change, negative = inhibition, actives largely listed as inhibitors; 350,000 compounds, 0.28% hits; further: potency means the concentration at half of the fitted maximal effect; nearly all actives have a fitted effect of over 40% in size
Target sequence (Q9NUW8 whole entry, looked up): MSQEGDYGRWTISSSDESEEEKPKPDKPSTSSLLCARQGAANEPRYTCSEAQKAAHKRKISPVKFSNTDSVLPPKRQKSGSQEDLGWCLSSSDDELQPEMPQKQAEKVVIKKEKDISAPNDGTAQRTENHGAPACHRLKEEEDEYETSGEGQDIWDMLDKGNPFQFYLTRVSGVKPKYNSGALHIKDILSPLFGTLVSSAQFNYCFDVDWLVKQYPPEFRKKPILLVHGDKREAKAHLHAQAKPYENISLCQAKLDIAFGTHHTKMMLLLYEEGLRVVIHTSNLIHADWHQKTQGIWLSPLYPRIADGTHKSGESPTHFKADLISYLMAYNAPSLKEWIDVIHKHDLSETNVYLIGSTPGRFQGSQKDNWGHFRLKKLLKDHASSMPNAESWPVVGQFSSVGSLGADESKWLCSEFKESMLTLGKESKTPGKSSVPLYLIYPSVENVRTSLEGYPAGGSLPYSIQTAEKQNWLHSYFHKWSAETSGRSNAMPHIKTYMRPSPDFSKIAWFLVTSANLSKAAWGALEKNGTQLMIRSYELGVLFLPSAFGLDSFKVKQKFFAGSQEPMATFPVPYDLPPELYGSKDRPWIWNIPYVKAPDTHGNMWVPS
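Recombinant E. coli-expressed Tdp1 (1 nM) preincubated with compound 15 min at RT, then 5'-biotin/3'-phosphotyrosine-FITC DNA substrate (15 nM) added for 5 min. AlphaScreen beads (10 ug/ml) added, 10 min RT; tyrosine-FITC cleavage read as signal loss.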
Giardia killer = Small Molecules that selectively kill Giardia lamblia: qHTS; Giardia lamblia trophozoite viability; activity change, % at 7.66 µM, hits read low; 340,000 compounds, 0.15% hits; in the data active means activity change below about -80%; inconclusive means between about -30% and that limit;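 further: parasites exposed to compound for two days anaerobically before the ATP read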
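Media and compound were dispensed first, then trophozoites at 100 cells/well; plates sat 48 hrs at 37 deg C without oxygen before ATP luminescence reagent was added and read after 15-30 min at room temperature.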
* = called active by the depositor; ? = inconclusive; nt = not tested or not shown; [ ] = another dose, or the depositor's remark. Unless noted, the call rests on the fitted dose curve; in most records, active means well fitted curve in the direction sought with a large enough effect; inconclusive means small, poorly fitted or top-dose-only effect, or another doubt; inactive means no such curve, though single readings can be large; an effect the other way counts as inactive or inconclusive. On the % scale 0 is the no-effect control and ±100 the full control effect.

SMILES	ELG1 DNA repair	TDP1 cell CPT	IL1B secr inh	DT40 TDP1 no CPT	TDP1 inh	Giardia killer
CCNc1nc(C)nc2c1cnn2C	nt	0%	7	-9%	nt	-13
O=C(NCC1CCCO1)c1nn2c(C(F)(F)F)cc(-c3ccc(Br)o3)nc2c1Br (stereo not given)	-3%	?	20	?	4%[0.0935 µM]	2
COc1ccc(-c2nnc(C3CCN(S(=O)(=O)c4ccc(C)c(C)c4)CC3)o2)cc1	nt	?	nt	26µM*	1%	nt
Cc1nc(N=Nc2cc(S(=O)(=O)O)ccc2S(=O)(=O)O)c(COP(=O)(O)O)c(C=O)c1O	nt	7%	nt	-15%	5µM*	nt
CN(Cc1ccccc1)c1ncnc2sccc12	-27%	?	-3	12µM*	2%[0.0935 µM]	-16
O=[N+]([O-])c1ccc(Oc2cccc3cccnc23)c([N+](=O)[O-])c1	-1%	5.2µM*	-29	6.5µM*	3%	-5
N#Cc1ccccc1Sc1ccccc1C(=O)Nc1ccc2ccccc2c1	-30%	-22%	-22	?	5%	-22
CC(C)CCNC(=O)c1ccc(Cn2c(SCC(N)=O)nc3ccccc3c2=O)cc1	nt	-23%	nt	-27%	8%	nt
O=C(CSc1n[nH]c(-c2ccccc2)n1)N1CCN(c2ccc(F)cc2)CC1	nt	?	nt	23µM*	5%	nt
OC[C@@H]1[C@@H](c2ccccc2)C(c2ccc(F)cc2)=NN1c1ccccc1	-2%	?	-11	?	-21%[56.1 µM]	13
CCC(=O)Nc1sc(Cc2ccccc2)c(C)c1C(N)=O	-26%	16µM*	-11	?	12%	6
Cc1ccc(C(=O)c2c3ccccc3[n+]([O-])n2CCC(N)=O)cc1	21%	2%	18	-9%	nt	-3
COc1ccc(C)cc1NC(=O)CN1CCN(S(=O)(=O)c2ccc3ccccc3c2)CC1	-9%	16µM*	0	16µM*	-1%[56.1 µM]	-6
Cc1ccc(NC(=O)c2cccs2)cc1NC(=O)c1ccc(F)cc1	?	7%	-60*	?	nt	-11
COc1ccc(C2=NCCn3nc4ccccc4c32)cc1	?	-16%	18	-15%	1%	-12
CCOc1ccc2nc(NC(=O)c3cc(=O)c4ccc(C)cc4o3)sc2c1	nt	-8%	nt	-14%	1%	nt
Cc1cnc(C(=O)OCC(=O)c2ccc(F)cc2)cn1	-6%	-2%	3	11%	3%	-5
COc1ccc(NC(=O)C2Cc3cccc(OC)c3O/C2=N\O)cc1 (stereo not given)	-10%	?	28	?	nt	5
Cc1c(CC(=O)N2CCCCC2)c(=O)oc2c(C)c3occ(C(C)(C)C)c3cc12	nt	?	nt	15µM*	5%	nt
CCOc1ccccc1CNC(=O)CCc1c(C)nn(-c2ccc(N3CCOCC3)nn2)c1C	nt	?	nt	?	7%	nt
O=C(N/N=C/c1ccc(O)cc1O)/C(=C/c1ccccc1)CCO	?	?	60	?	8%	-11
CC(=O)Nc1cccc(-c2cc(NC=O)c3ncc(-c4cccc(C(C)=O)c4)n3c2)c1	nt	?	192	21µM*	nt	nt
CCn1c(=O)c2sccc2n2c(CCC(=O)NCc3ccc(Cl)cc3)nnc12	nt	?	nt	21µM*	1%	nt
O=C(Nc1cccc(Cl)c1)c1cccnn1	?	-3%	-7	1%	nt	14
CCN(CC)C(=O)CSc1nc2ccccc2c(=O)n1-c1cccc(OC)c1	-16%	?	?	15µM*	3%	10
SMILES	ELG1 DNA repair	TDP1 cell CPT	IL1B secr inh	DT40 TDP1 no CPT	TDP1 inh	Giardia killer
Cc1nc(CC(=O)N2CCN(c3cccc(C)c3C)CC2)cs1	?	-20%	16	-7%	-6%	-1
CCN(CC)c1ccc(NC(=O)c2sc3nc(-c4ccccc4)cn3c2C)cc1	nt	3.7µM*	nt	5.2µM*	10%	nt
CC1CCc2cc(F)ccc2N1C(=O)c1cc2nc(-c3ccco3)cc(C(F)(F)F)n2n1 (stereo not given)	?	?	-4	?	2%	15
COc1cccc(NC(=S)/C(=C(\[O-])c2cc(C)n(-c3ccccc3F)c2C)[n+]2ccc(N(C)C)cc2)c1	?	21µM*	-17	12µM*	9%	-5
O=C(NC1CCSC1=O)C1CC(=O)N(c2ccc(F)cc2)C1 (stereo not given)	2%	-7%	-2	-9%	4%	1
CCOC(=O)c1nnc(-c2ccc(C)cc2)nc1Sc1cccc(Cl)c1	4%	9.2µM*	1	?	-5%	-7
COc1ccccc1/C=C/C(=O)NC(=S)Nc1ccc(S(=O)(=O)N(C)c2ccccc2)cc1	-2%	?	-3	23µM*	-7%	6
C[C@H](NC(=O)c1nc[nH]c1C(=O)N(C)CCO)c1ccccc1	nt	-3%	13	-5%	nt	nt
Cc1cc(NC(=O)CCS(=O)(=O)c2cc3c4c(c2)CCN4C(=O)CC3)ccc1Br	nt	1%	nt	-1%	3%	nt
O=C1N(c2ccccc2)C(c2ccccc2)C12CCCCC2 (stereo not given)	-11%	?	27	?	nt	9
CC(=O)Nc1cc(-c2ccccc2)ccc1O	6%	21µM*	13	?	6%	10
